In PubChem BioAssay AID1159580 (chemical genetic matrix, 2015):
Screen size: about 5,500 compounds; about 2,000 (36%) were called active. Roughly 18% stayed inconclusive and do not appear here. Rule as the data show it: active = normalized growth mostly below about 0.91 (no sharp cut-off); inconclusive = no clear call, values can overlap the other calls; inactive = mostly above about 0.92. The list shows a part of the results.

Assay: chemical genetic growth profiling, strain panel (AID 1159580);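 also: tested at 20 µM; growth read once vehicle control cultures reached saturation at 30 °C; 1 = growth at the plate median or of vehicle wells; lower values mean less growth of the strain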
Settings: growth OD

Measured: normalized growth

O=c1cc(-c2ccccc2)oc2c(O)c(O)ccc12
inactive: S. cerevisiae deletion strains, locus YJR066W, strain TOR1, stronger effect = lower value 0.985 | S. cerevisiae deletion strains, locus YJR075W, strain HOC1, stronger effect = lower value 1.01 | S. cerevisiae deletion strains, locus YKL009W, strain mrt4, stronger effect = lower value 0.96 | S. cerevisiae deletion strains, locus YKL068W, stronger effect = lower value 0.976 | S. cerevisiae deletion strains, locus YKL085W, strain MDH1 (second series), stronger effect = lower value 0.986 | S. cerevisiae deletion strains, locus YKL085W, strain MDH1, stronger effect = lower value 0.986 | S. cerevisiae deletion strains, locus YKL160W, strain elf1, stronger effect = lower value 0.986 | S. cerevisiae deletion strains, locus YKR026C, strain gcn3, stronger effect = lower value 0.993 | S. cerevisiae deletion strains, locus YKR091W, strain srl3, stronger effect = lower value 0.995 | S. cerevisiae deletion strains, locus YLL001W, strain dnm1, stronger effect = lower value 0.984 | S. cerevisiae deletion strains, locus YLL026W, stronger effect = lower value 1 | S. cerevisiae deletion strains, locus YLL041C, strain sdh2, stronger effect = lower value 0.987 | S. cerevisiae deletion strains, locus YLR027C, strain aat2, stronger effect = lower value 0.999 | S. cerevisiae deletion strains, locus YLR058C, strain SHM2, stronger effect = lower value 0.938 | S. cerevisiae deletion strains, locus YLR102C, strain apc9, stronger effect = lower value 0.99 | S. cerevisiae deletion strains, locus YLR113W, strain HOG1, stronger effect = lower value 1.01 | S. cerevisiae deletion strains, locus YLR221C, strain rsa3, stronger effect = lower value 0.994 | S. cerevisiae deletion strains, locus YLR258W, strain gsy2, stronger effect = lower value 0.987 | S. cerevisiae deletion strains, locus YLR320W, strain mms22, stronger effect = lower value 1.01 | S. cerevisiae deletion strains, locus YLR330W, strain CHS5, stronger effect = lower value 0.985 | S. cerevisiae deletion strains, locus YLR342W, strain FKS1, stronger effect = lower value 0.987 | S. cerevisiae deletion strains, locus YLR357W, strain rsc2, stronger effect = lower value 0.914 | S. cerevisiae deletion strains, locus YLR370C, strain arc18, stronger effect = lower value 0.99 | S. cerevisiae deletion strains, locus YLR384C, strain iki3, stronger effect = lower value 0.989 | S. cerevisiae deletion strains, locus YML016C, strain PPZ1, stronger effect = lower value 0.952 | S. cerevisiae deletion strains, locus YML032C, strain rad52, stronger effect = lower value 1.01 | S. cerevisiae deletion strains, locus YML120C, strain ndi1, stronger effect = lower value 0.973 | S. cerevisiae deletion strains, locus YML124C, strain tub3, stronger effect = lower value 0.999 | S. cerevisiae deletion strains, locus YMR058W, strain fet3, stronger effect = lower value 0.966 | S. cerevisiae deletion strains, locus YMR078C, strain ctf18, stronger effect = lower value 0.961 | S. cerevisiae deletion strains, locus YMR125W, strain sto1, stronger effect = lower value 0.984 | S. cerevisiae deletion strains, locus YMR129W, stronger effect = lower value 0.989 | S. cerevisiae deletion strains, locus YMR205C, strain PFK2, stronger effect = lower value 1 | S. cerevisiae deletion strains, locus YMR223W, strain ubp8, stronger effect = lower value 0.953 | S. cerevisiae deletion strains, locus YMR231W, strain pep5, stronger effect = lower value 0.968 | S. cerevisiae deletion strains, locus YMR307W, strain GAS1, stronger effect = lower value 0.709 | S. cerevisiae deletion strains, locus YNL067W, strain RPL9B, stronger effect = lower value 0.955 | S. cerevisiae deletion strains, locus YNL071W, strain lat1, stronger effect = lower value 0.985 | S. cerevisiae deletion strains, locus YNL153C, strain GIM3, stronger effect = lower value 0.988 | S. cerevisiae deletion strains, locus YNL183C, strain NPR1, stronger effect = lower value 1.01 | S. cerevisiae deletion strains, locus YNL209W, strain ssb2, stronger effect = lower value 0.979 | S. cerevisiae deletion strains, locus YNL233W, strain BNI4, stronger effect = lower value 0.922 | S. cerevisiae deletion strains, locus YNL248C, strain rpa49, stronger effect = lower value 0.982 | S. cerevisiae deletion strains, locus YNL250W, strain rad50, stronger effect = lower value 0.966 | S. cerevisiae deletion strains, locus YNL271C, strain bni1, stronger effect = lower value 0.972 | S. cerevisiae deletion strains, locus YNL298W, strain CLA4, stronger effect = lower value 0.972 | S. cerevisiae deletion strains, locus YNL307C, strain MCK1, stronger effect = lower value 0.982 | S. cerevisiae deletion strains, locus YNL322C, strain KRE1 (second series), stronger effect = lower value 0.993 | S. cerevisiae deletion strains, locus YNR049C, strain mso1, stronger effect = lower value 0.993 | S. cerevisiae deletion strains, locus YNR052C, strain pop2, stronger effect = lower value 0.916 | S. cerevisiae deletion strains, locus YOL006C, strain TOP1, stronger effect = lower value 0.545 | S. cerevisiae deletion strains, locus YOL012C, strain htz1 0.521 | S. cerevisiae deletion strains, locus YOL147C, strain pex11, stronger effect = lower value 0.977 | S. cerevisiae deletion strains, locus YOR001W, strain rrp6, stronger effect = lower value 0.972 | S. cerevisiae deletion strains, locus YOR061W, strain CKA2, stronger effect = lower value 0.921 | S. cerevisiae deletion strains, locus YOR069W, strain VPS5, stronger effect = lower value 0.971 | S. cerevisiae deletion strains, locus YOR070C, strain gyp1, stronger effect = lower value 0.982 | S. cerevisiae deletion strains, locus YOR080W, strain dia2, stronger effect = lower value 0.996 | S. cerevisiae deletion strains, locus YOR083W, strain WHI5, stronger effect = lower value 0.968 | S. cerevisiae deletion strains, locus YOR136W, strain idh2, stronger effect = lower value 0.962 | S. cerevisiae deletion strains, locus YOR144C, strain elg1, stronger effect = lower value 0.986 | S. cerevisiae deletion strains, locus YOR184W, strain ser1, stronger effect = lower value 0.927 | S. cerevisiae deletion strains, locus YOR231W, strain MKK1, stronger effect = lower value 1.06 | S. cerevisiae deletion strains, locus YOR265W, strain rbl2, stronger effect = lower value 0.983 | S. cerevisiae deletion strains, locus YOR270C, strain vph1, stronger effect = lower value 0.936 | S. cerevisiae deletion strains, locus YOR290C, strain snf2, stronger effect = lower value 0.987 | S. cerevisiae deletion strains, locus YOR316C, strain cot1, stronger effect = lower value 0.987 | S. cerevisiae deletion strains, locus YPL051W, strain arl3, stronger effect = lower value 0.983 | S. cerevisiae deletion strains, locus YPL078C, strain atp4, stronger effect = lower value 0.989 | S. cerevisiae deletion strains, locus YPL106C, strain sse1, stronger effect = lower value 0.88 | S. cerevisiae deletion strains, locus YPL240C, strain hsp82, stronger effect = lower value 0.975 | S. cerevisiae deletion strains, locus YPL241C, strain CIN2, stronger effect = lower value 0.987 | S. cerevisiae deletion strains, locus YPL256C, strain CLN2, stronger effect = lower value 1.06 | S. cerevisiae deletion strains, locus YPR119W, strain clb2, stronger effect = lower value 0.991 | S. cerevisiae deletion strains, locus YPR141C, strain kar3, stronger effect = lower value 0.974 | S. cerevisiae deletion strains, locus YPR163C, strain tif3, stronger effect = lower value 0.987 | S. cerevisiae deletion strains, locus YPR167C, strain met16, stronger effect = lower value 0.993 | S. cerevisiae deletion strains, strain wtn01, stronger effect = lower value 0.903
active: S. cerevisiae deletion strains, locus YKR001C, strain vps1, stronger effect = lower value 0.89 | S. cerevisiae deletion strains, locus YLR039C, strain RIC1, stronger effect = lower value 0.499 | S. cerevisiae deletion strains, locus YLR262C, strain YPT6 (second series), stronger effect = lower value 0.661 | S. cerevisiae deletion strains, locus YLR262C, strain YPT6, stronger effect = lower value 0.593 | S. cerevisiae deletion strains, locus YLR268W, strain sec22, stronger effect = lower value 0.768 | S. cerevisiae deletion strains, locus YLR342W, strain FKS1 (second series), stronger effect = lower value 0.764 | S. cerevisiae deletion strains, locus YLR371W, strain rom2, stronger effect = lower value 0.848 | S. cerevisiae deletion strains, locus YLR418C, strain cdc73, stronger effect = lower value 0.789 | S. cerevisiae deletion strains, locus YOR106W, strain vam3, stronger effect = lower value 0.853 | S. cerevisiae strains, strain wild type, stronger effect = lower value 0.834
